This is an account of results in PubChem BioAssay (Tox21).

Records with an inconclusive call do not appear. The source made the active and inactive calls. Calls follow the shape of the dose curve; as a rule, active = well fitted cell-killing curve with a large enough effect in the repeat runs; inconclusive = weak or mixed curves, or effect the other way; inactive = flat fitted curve, though single readings scatter.
% is scaled to controls: 0 for no effect and ±100 for the full control effect; potency is read from the fitted curve at half-maximal effect.

The assay is described as follows: qHTS RealTime-Glo MT Cell Viability Assay in HEK293 cells - 8 hour (AID 1224887). Also: nearly all actives have a fitted effect of over 50% in size. As to activity change, negative = cytotoxicity: top concentration of the series differs between compounds. The following applies: RealTime-Glo luminescence; series mostly up to 76.8 µM; activity change, negative = cytotoxicity: at the top concentration. The text has this: U.S. Tox21 Program National Center for Advancing Translational Sciences [NCATS] NIH Chemical Genomics Center [NCGC] U.S. Environmental Protection Agency [EPA] National Institutes of Environmental Health Sciences [NIEHS] National Toxicology Program [NTP] U.S. Food and Drug Administration [FDA] Tox21 Assay Overview: Measure of cell viability is critical in the cell-base assay. Analysis of cell viability is necessary for the characterization of cell responses to cytotoxic drugs and environmental stress. A RealTime-Glo MT Cell Viability Assay to monitor cell viability in real time of continues cell culture during 40 hours of compound treatment was used to screen Tox21 10K library compounds in Hek293 cells. The RealTime-Glo MT Cell Viability Assay is a nonlytic, homogeneous, bioluminescent method to measure cell viability in real time using a simple, plate-based method. The assay involves adding NanoLuc luciferase and a cell-permeant prosubstrate to cells in culture. Viable cells reduce the proprietary prosubstrate to generate a substrate for NanoLuc luciferase. This substrate diffuses from cells into the surrounding culture medium, where it is rapidly used by the NanoLuc Enzyme to produce a luminescent signal. The signal correlates with the number of viable cells, making the assay well suited for cytotoxicity studies.
Tox21 Assay Protocol Summary: The mixture of Hek293 cell suspension and reagents were dispensed at 600cells/6 ul/well in 1536-well tissue culture treated black solid bottom plates using a Multidrop dispenser. After the assay plates were incubated at a 37 C/5% CO2 incubator for 5 hours, 23 nL of compounds dissolved in DMSO, positive and negative controls was transferred to the assay plate by a pintool work station. The plates were incubated at 37 C for 40 hours. The luminescence intensity were measured at 0h, 8h, 16h, 24h, 32h and 40h time points using ViewLux plate reader during compound treatment.
Background: In qHTS, concentration-response curves come from the screen itself.
Consider `CCCNC(C)(C)COC(=O)c1ccccc1`, for which the “activity change, negative = cytotoxicity” value was 20.8% [at 35.3 µM] (inactive).

Take `CCCCc1ccc2nc(NC(=O)OC)[nH]c2c1`: the “activity change, negative = cytotoxicity” value is 1.44% [at 35.3 µM] (inactive).

`CCCCNc1cc(C(=O)O)cc(S(N)(=O)=O)c1Oc1ccccc1`: the “activity change, negative = cytotoxicity” value is 0.841% [at 35.3 µM] (inactive).

On to `C=O`, for which the “activity change, negative = cytotoxicity” value is -1.88% (inactive).

As for `CCOC(=O)C1CC(=O)C(=C(O)C2CC2)C(=O)C1` (stereo not given), the “activity change, negative = cytotoxicity” value was 11.3% (inactive).

With `Cc1cccc(C)c1NC(=O)CN1CCCCCC1`, the “activity change, negative = cytotoxicity” value was 5.5% [at 35.3 µM] (inactive).

`CC(C)(C)C1CCCCC1=O` (stereo not given): the “activity change, negative = cytotoxicity” value was 5.44% (inactive).

With `CCN(CC)C(=O)N(CC)CC`, the “activity change, negative = cytotoxicity” value is 7.73% (inactive).

Regarding `CN(C)CCOc1ccccc1Cc1ccccc1`, the “activity change, negative = cytotoxicity” value was 1.89% [at 35.3 µM] (inactive).

As to `COc1ccc(S(=O)(=O)Nc2nnc(CC(C)C)s2)cc1`, the “activity change, negative = cytotoxicity” value was 11.7% [at 35.3 µM] (inactive).

Turning to `NCCC(O)(P(=O)(O)O)P(=O)(O)O`, the “activity change, negative = cytotoxicity” value is -1.09% [at 35.3 µM] (inactive).

On to `Oc1ccccc1C=NCc1ccccc1`, for which the “activity change, negative = cytotoxicity” value is 0.248% [at 35.3 µM] (inactive).

On to `CCCCCCCCOC(=O)CCCCCCCCC(=O)OCCCCCCCC`, for which the “activity change, negative = cytotoxicity” value was 1.27% (inactive).

With `O=c1[nH]cnc2c1ncn2[C@@H]1O[C@H](CO)[C@@H](O)[C@H]1O`, the “activity change, negative = cytotoxicity” value was 3.56% [at 35.3 µM] (inactive).

As to `C1CCOC1`, the “activity change, negative = cytotoxicity” value was 0.617% (inactive).

For the compound `CC(C)C(=O)OCC(C)(C)C(O)C(C)C` (stereo not given), the “activity change, negative = cytotoxicity” value is 10.8% (inactive).

In the case of `CN1CCC[C@@H]1Cc1c[nH]c2ccc(CCS(=O)(=O)c3ccccc3)cc12`, the “activity change, negative = cytotoxicity” value is 3.79% [at 35.3 µM] (inactive).

On to `Cc1cn([C@@H]2O[C@H](CO)[C@@H](O)[C@@H]2F)c(=O)[nH]c1=O`, for which the “activity change, negative = cytotoxicity” value is 3.53% [at 35.3 µM] (inactive).

Turning to `Cc1c(N)cccc1N`, the “activity change, negative = cytotoxicity” value is 2.9% (inactive).

With `CCCOc1ccc2c(c1)CC[C@@H]1[C@@H]2CC[C@]2(C)C(OC)CC[C@@H]12` (stereo not given in full), the “activity change, negative = cytotoxicity” value was 10.7% [at 35.3 µM] (inactive).

With `ICCc1ccccc1`, the “activity change, negative = cytotoxicity” value is 0.82% (inactive).

For the compound `Cc1c(-c2ccccc2)oc2c(C(=O)OCCN3CCCCC3)cccc2c1=O`, the Potency was 19 µM (active).

For `FC(F)(F)c1ccccc1`, the “activity change, negative = cytotoxicity” value was -0.485% (inactive).

With `CC(=O)OC(C)OC(C)=O`, the “activity change, negative = cytotoxicity” value is 3.57% (inactive).

With `CCOC(=O)c1ccccc1O`, the “activity change, negative = cytotoxicity” value is 10.4% [at 35.3 µM] (inactive).

`CO[C@@]1(NC(=O)CSCC#N)C(=O)N2C(C(=O)O)=C(CSc3nnnn3C)CS[C@@H]21`: the “activity change, negative = cytotoxicity” value is 0.409% [at 35.3 µM] (inactive).

On to `N#CSCC(=O)O`, for which the “activity change, negative = cytotoxicity” value was 5.95% [at 35.3 µM] (inactive).

As for `CNCCC(Oc1ccccc1OC)c1ccccc1` (stereo not given), the “activity change, negative = cytotoxicity” value is -16.5% [at 35.3 µM] (inactive).

With `C=CCc1cc(OC)c(O)c(C(=O)NCCO)c1`, the “activity change, negative = cytotoxicity” value was 0.128% [at 35.3 µM] (inactive).

With `CC1(C)S[C@@H]2[C@H](NC(=O)C(C(=O)O)c3ccccc3)C(=O)N2[C@H]1C(=O)O` (stereo not given in full), the “activity change, negative = cytotoxicity” value was 3.88% [at 35.3 µM] (inactive).

For the compound `NC1=NCC2c3ccccc3Cc3ccccc3N12` (stereo not given), the “activity change, negative = cytotoxicity” value is -1.42% [at 35.3 µM] (inactive).

In the case of `CCC(=O)Nc1ccc(O)cc1`, the “activity change, negative = cytotoxicity” value was 16.1% [at 35.3 µM] (inactive).

`O=C1CCN(c2ccccc2)N1`: the “activity change, negative = cytotoxicity” value was 0.611% (inactive).

Consider `COC(=O)C(C)O` (stereo not given), for which the “activity change, negative = cytotoxicity” value is -0.924% (inactive).

On to `CCNCCO`, for which the “activity change, negative = cytotoxicity” value was 7.06% (inactive).

Regarding `CCOC(=O)CS`, the “activity change, negative = cytotoxicity” value is -3.84% (inactive).

With `CC1=C2[C@H](/C=C(\C)C(=O)O)CC[C@@H](C)[C@H]2CC1`, the Potency was 25.5 µM (active).

Take `COc1cc(N)c(Cl)cc1C(=O)NC1CCN(Cc2ccccc2)CC1`: the Potency is 21.3 µM (active).

Turning to `CCCCNC(=S)NCCCC`, the “activity change, negative = cytotoxicity” value is -13.5% (inactive).

On to `OC[C@H]1O[C@@H](O[C@H]2[C@H](O)[C@@H](O)[C@H](O)O[C@@H]2CO)[C@H](O)[C@@H](O)[C@H]1O`, for which the “activity change, negative = cytotoxicity” value was -1.04% (inactive).
